From PubChem
HT1080 IDH1KD tx = HT-1080 IDH1 knockdown cell toxicity (counter line); Potency, µM (doses to about 46.1 µM), usual class: cytotoxic; hit rate 2% among 360,000; HT-1080 IDH1 knockdown viability, ATP luminescence, 48 h
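HT-1080-IDH1KD cells (IDH1 knocked down), 750/well in RPMI with 5% FBS, treated with compound 48 h at 37 degrees C. Viability by CellTiter-Glo luminescence, normalised to DMSO and no-cell wells; concentration-response curves classed.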
IL1B secr inh = inhibitors of inflammasome signaling (IL-1 beta secretion) | THP-1 LPS/ATP IL-1B secretion, AlphaLISA, 16 h; hits give low values | activity change, % at 57.5 µM | hit rate 4.7% among 360,000 | AID 743279; in the data active means activity change below about -50%; inconclusive means mostly about -30% to -49%
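Secreted IL-1B measured by AlphaLISA bead assay after 16 h compound exposure of THP-1 cells; compounds (final up to 57.5 uM) added 1 h before LPS (250 ng/mL) and ATP (1.25 mM) stimulation; lower signal means less secretion.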
DT40 TDP1 CPT = growth inhibition of DT40 Tdp1-/-;hTDP1 cells with camptothecin (screen for TDP1 inhibitors) | chicken DT40 Tdp1-/-;hTDP1 cells + 20 nM CPT, ATP luminescence, 48 h | Potency, µM (titrated, usually from 46.2 µM), most hits filed as inhibitors | hit rate 12% among 420,000; further: nearly all actives have a fitted effect of over 55% in size
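Chicken DT40 Tdp1-/- cells stably complemented with human TDP1 were seeded at 400 cells/well in medium containing 20 nM camptothecin, exposed to pin-transferred compounds, and grown at 37 °C for at least 48 hr. Viability was read as ATP luminescence.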
TDP1 cell noCPT = qHTS for Inhibitors of human tyrosyl-DNA phosphodiesterase 1 (TDP1): qHTS in cells in absence of CPT. AID 686978, 2013. hit rate 15% among 420,000. DT40 Tdp1-/- hTDP1 cells, no CPT, ATP luminescence, 48 h. Potency, µM (titrated, usually from 46.2 µM), usual class: inhibitors; further: nearly all actives have a fitted effect of over 55% in size
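Growth of hTDP1-complemented DT40 Tdp1-knockout cells is measured by ATP luminescence after at least 48 hr compound exposure at 37 °C, with DMSO substituting for the 20 nM CPT used in the parallel screen.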
HT1080NT lethal = kills 2HG-producing HT-1080-NT fibrosarcoma cells; HT-1080-NT fibrosarcoma viability, CellTiter-Glo ATP luminescence, 48 h; Potency, µM (series often up to 46.1 µM), usual class: cytotoxic; hit rate 1.6% among 360,000;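 further: NT is the 2HG producing partner of a matched IDH1 knockdown line; nearly all actives have a fitted effect of over 55% in size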
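A 48-hour cytotoxicity screen used HT-1080-NT cells plated 2 hours before compound delivery. ATP-based CellTiter-Glo luminescence measured viability, normalized to DMSO and no-cell controls.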
Of the large screens only hits and unclear results are named; the others gave an inactive call. Only some compounds are listed: those with a hit (about 19% of all), similar ones and a draw of the others. Unless noted, the call rests on the fitted dose curve; in most records, active means well fitted curve in the direction sought with a large enough effect; inconclusive means small, poorly fitted or top-dose-only effect, or another doubt; inactive means no such curve, though single readings can be large; an effect the other way counts as inactive or inconclusive.

O=c1c2ccccc2nc(-c2ccccc2)n1-c1ccc(O)cc1	DT40 TDP1 CPT inconclusive, TDP1 cell noCPT inconclusive
C=Cn1ccnc1P(=S)(c1ccc(Cl)cc1)c1nccn1C=C	none
O=C(/C=C/c1ccc(F)cc1)NNC(=O)CCN1CCN(Cc2ccccc2)CC1	TDP1 cell noCPT inconclusive
CC1CCN(C(=O)C2CCN(c3nnc(-n4cccc4)s3)CC2)CC1	TDP1 cell noCPT inconclusive
Cc1ccc([C@H]2N[C@]3(CCCN(Cc4ccc(C(F)(F)F)cc4)C3=O)[C@H]3C(=O)N(Cc4ccccc4)C(=O)[C@@H]23)cc1	IL1B secr inh -70, DT40 TDP1 CPT 23µM, TDP1 cell noCPT inconclusive
CCOP(=O)(OCC)C1(O)C(=O)Nc2ccccc21 (configuration not stated)	none
Oc1ccc2c3c1O[C@H]1[C@@H](O)C=C[C@H]4[C@@H](C2)NCC[C@@]341	none (no result: HT1080 IDH1KD tx, IL1B secr inh, HT1080NT lethal)
O=C1NC(=O)C(C2CCCCCC2)C(=O)N1	none
Cc1cccc(C)c1-n1nnnc1C(c1ccccc1OC(F)(F)F)N1CCC(n2c(=O)[nH]c3ccccc32)CC1 (configuration not stated)	IL1B secr inh -81, DT40 TDP1 CPT 8.2µM, TDP1 cell noCPT 5.8µM
Cc1cccnc1-n1c(-c2ccccc2)nc2ccccc2c1=O	DT40 TDP1 CPT 13µM, TDP1 cell noCPT 13µM
Cc1cc(N2C(=O)CC(N3CCC(n4c(=O)[nH]c5ccccc54)CC3)C2=O)no1 (configuration not stated)	DT40 TDP1 CPT inconclusive, TDP1 cell noCPT inconclusive
O=C1NC(=O)C(=Cc2ccc(SC3CCCCC3)o2)C(=O)N1	HT1080 IDH1KD tx inconclusive, IL1B secr inh inconclusive, DT40 TDP1 CPT 16µM, TDP1 cell noCPT inconclusive, HT1080NT lethal inconclusive
COc1ccc(OC)c(CN2C(=O)c3ccccc3C2c2nnnn2-c2c(C)cccc2C)c1 (configuration not stated)	DT40 TDP1 CPT inconclusive, TDP1 cell noCPT inconclusive
CC(C)c1ccc(NC(=O)c2ccc3c(c2)CCN3S(=O)(=O)c2ccccc2)cc1	DT40 TDP1 CPT 4.61µM, TDP1 cell noCPT 5.8µM (no result: HT1080 IDH1KD tx, IL1B secr inh, HT1080NT lethal)
CC(C)(O)[C@H]1O[C@H]2CC[C@@]3(C)[C@@](O)(CC[C@H]4Cc5c([nH]c6ccccc56)[C@@]43C)C2=CC1=O	HT1080 IDH1KD tx inconclusive, DT40 TDP1 CPT inconclusive, TDP1 cell noCPT inconclusive, HT1080NT lethal inconclusive
Cc1cc(C(=O)OC(C)C(=O)Nc2ccccc2)c(C)n1C1CC1 (configuration not stated)	TDP1 cell noCPT inconclusive
O=c1c2ccccc2nc(Cc2ccccc2)n1-c1ccccc1O	none
CCC(=O)Nc1ccccc1-c1nc2ccccc2n(C(CC)C(=O)Nc2cccc(Cl)c2)c1=O (configuration not stated)	DT40 TDP1 CPT 25.9µM, TDP1 cell noCPT 20.6µM (no result: HT1080 IDH1KD tx, IL1B secr inh, HT1080NT lethal)
CCN1CCC2(CCNC2)C1 (configuration not stated)	none
CCCN1CCc2cccc3c2C1Cc1ccc(O)c(O)c1-3 (configuration not stated)	DT40 TDP1 CPT 3.7µM (no result: HT1080 IDH1KD tx, IL1B secr inh, HT1080NT lethal)
O=C1NC(=O)C(=O)C(=O)N1	DT40 TDP1 CPT inconclusive (no result: HT1080 IDH1KD tx, IL1B secr inh, HT1080NT lethal)
